# In the supplement of paper PMC6555819:
# Legend:
# Assay in all cases: PBM binding z-score (relative to random genomic background probes); higher = stronger binding; sequences stand for … in GC…GCGATTGACAGCGTAGAATGAAGG
# [1] = system: FXR:RXRa (NR concentration 270 nM, RXRa partner concentration 90 nM)
# How it was run: (§1)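 Binding z-scores were set against random background probes. The data came from custom Agilent 4×180K protein-binding microarrays carrying double-stranded probes with 34-nt variable regions, incubated 1 h with ligand-free nuclear receptor dimers. Partner-specific antibodies detected binding, and scanned fluorescence was regression-normalized.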
# [2] = system: LXRa:RXRa (NR concentration 270 nM, RXRa partner concentration 90 nM)
# How it was run: as §1
# [3] = system: LXRa homodimer (NR concentration 270 nM)
# How it was run: as §1
# [4] = system: LXRb:RXRa (NR concentration 270 nM, RXRa partner concentration 90 nM)
# How it was run: as §1
# [5] = system: LXRb homodimer (NR concentration 270 nM)
# How it was run: as §1
# [6] = system: PPARa:RXRa (NR concentration 270 nM, RXRa partner concentration 90 nM)
# How it was run: as §1
# [7] = system: PPARg:RXRa (NR concentration 180 nM, RXRa partner concentration 90 nM)
# How it was run: as §1
# [8] = system: PPARg:RXRa 270nM:90nM, anti-RXR (NR concentration 270 nM, RXRa partner concentration 90 nM)
# How it was run: as §1
# [9] = system: PPARg:RXRa 30nM:10nM, anti-RXR (NR concentration 30 nM, RXRa partner concentration 10 nM)
# How it was run: as §1
# [10] = system: PPARg:RXRa 90nM:30nM, anti-RXR (NR concentration 90 nM, RXRa partner concentration 30 nM)
# How it was run: as §1
# [11] = system: PPARg:RXRa DBDmut IVT, anti-RXR (DBD mutation: RXRa K156A/R161A, NR concentration 270 nM, RXRa partner concentration 90 nM)
# How it was run: as §1
# [12] = system: PPARg:RXRa IVT, anti-PPARg (NR concentration 270 nM, RXRa partner concentration 90 nM)
# How it was run: as §1
# [13] = system: PPARg DBDmut:RXRa IVT, anti-PPARg (DBD mutation: PPARg1 K132A/R137A, NR concentration 270 nM, RXRa partner concentration 90 nM)
# How it was run: as §1
# [14] = system: PPARg DBDmut IVT, anti-PPARg (DBD mutation: PPARg1 K132A/R137A, NR concentration 270 nM)
# How it was run: as §1
# [15] = system: PPARg homodimer (NR concentration 180 nM)
# How it was run: as §1
# [16] = system: PXR:RXRa (NR concentration 270 nM, RXRa partner concentration 90 nM)
# How it was run: as §1
# [17] = system: PXR homodimer (NR concentration 270 nM)
# How it was run: as §1
# [18] = system: RARa:RXR (NR concentration 270 nM, RXRa partner concentration 90 nM)
# How it was run: as §1
# [19] = system: RARa homodimer (NR concentration 270 nM)
# How it was run: as §1
# [20] = system: RARb:RXRa (NR concentration 270 nM, RXRa partner concentration 90 nM)
# How it was run: as §1
Sequence,PBM binding z-score [1],PBM binding z-score [2],PBM binding z-score [3],PBM binding z-score [4],PBM binding z-score [5],PBM binding z-score [6],PBM binding z-score [7],PBM binding z-score [8],PBM binding z-score [9],PBM binding z-score [10],PBM binding z-score [11],PBM binding z-score [12],PBM binding z-score [13],PBM binding z-score [14],PBM binding z-score [15],PBM binding z-score [16],PBM binding z-score [17],PBM binding z-score [18],PBM binding z-score [19],PBM binding z-score [20]
TCTGCTAGGTCAGTAGGTCAGCTAACGAGCTGCC,1.81,1.55,0.12,1.18,-0.0966,3.55,4.84,5,2.51,4.29,4.75,6.23,0.586,0.0507,0.729,1.3,-0.386,2.58,-1.38,3.79
GCTATTAGTTGACAGGGCAACCGAATGATTCTCG,-0.301,-0.298,-0.0236,-0.0105,-0.293,0.0349,0.532,0.626,-0.199,0.442,0.297,0.029,0.0418,0.353,0.467,-0.171,0.105,-0.228,0.00268,0.489
TAGCCTAGGTCGTGCGGGCCAGTATAGTGTCGGC,-0.111,-0.0321,-0.956,-0.439,-0.768,0.275,-0.525,-0.186,-0.812,-0.477,-0.622,0.425,-0.497,-1.13,-1.3,-0.419,-0.881,-0.166,-1.19,0.97
ACTTACGGGTCAACAAGGTTATAGCACGCGTATA,6.88,4.7,0.809,4.4,1.05,6.09,5.69,5.32,2.2,4.02,3.06,4.26,1.25,1.13,2.14,4.49,1.48,4.77,1.05,4.49
AGAATGAGGTTATATGTAGATCAGGGAAGAAAGT,2.11,1.96,0.495,1.82,0.548,3.26,2.33,2.5,0.823,1.87,3.28,2.52,1.48,1.02,1.32,1.2,0.891,1.75,1.37,1.57
ACTATTAGTTGAGACGAGGGCACCCGATAGGTTG,0.0849,0.0854,-0.0764,0.0614,0.318,0.202,0.813,0.197,0.108,0.163,-0.207,0.476,0.77,0.797,-0.607,1.33,0.328,1.2,0.511,0.966
TCAAATAGGTAAAGGTGAAAGTCGAACGATATGA,0.93,1.78,0.0504,1.72,0.00812,3.48,3.34,4.34,5,4.99,3.65,3.47,1.88,0.968,2.04,1.17,0.187,1.93,0.988,2.28
CCGACTGGGCCACGAAAGGTCATTGATTCAGTGA,3.33,4.99,3.8,4.13,-0.0773,4.31,3.41,4.06,1.52,3.16,4.66,4.28,-0.928,-1.23,2.39,5.17,0.941,4.89,0.265,3.79
GCGACTGGGGCATCAGCAGGTTACCAAAACTTAA,-0.46,-0.0944,-0.294,0.621,-0.676,1.34,0.564,0.743,-0.555,-0.000266,3.95,3.39,-1.31,-0.989,0.651,-0.0279,-0.564,0.57,-0.274,0.893
TCTAGTAGATCAATAGAGGTTAAGAAAGTGCGCT,0.905,3.79,0.28,1.96,-0.599,1.98,0.362,1.7,2.76,2.4,1.7,0.843,-0.106,0.138,0.0842,3.18,0.411,1.81,0.23,0.908
TTATCAAGGTGAGCTGAGGTCGTTGATCCAACTC,1.87,1.22,-0.0853,0.999,-0.746,1.87,0.583,1.19,0.537,0.566,1.53,2.79,0.246,-0.126,0.465,4.8,0.706,1.99,-0.272,1.85
TCGAGTTGGTTAGTCGGGGCATTCAGCCAACATA,0.0149,-0.0453,-0.453,0.513,-0.685,0.218,-0.686,0.5,1.2,0.81,0.597,0.172,-0.755,-0.529,-0.2,0.148,0.163,0.142,-0.783,0.122
CCAGACAGGTGAGAAGGTAACTCACCCTCGATTA,-0.00684,0.259,-0.0683,0.491,-0.394,1.09,0.731,0.509,-0.0353,-0.0765,0.889,0.707,-0.339,-0.245,0.968,0.325,0.219,0.748,0.925,0.764
TCGAGTAGGTTAGGGGCCTTCAGAATGGCGTCGA,-0.193,-0.323,-0.797,-0.221,-0.986,0.54,0.638,2.19,0.926,2.03,1.32,1.07,-0.729,-0.939,-0.145,-0.478,-0.829,-0.114,-1.13,0.24
CCTACTGCGCCAAGGTCATTGATCAGTCAAAGCA,3.5,3.48,2.13,3.52,0.86,3.75,0.507,1.59,-0.0931,0.819,0.265,0.978,-0.442,-0.653,2.68,3.85,2.48,3.83,1.07,3.51
ATCGAAAGGTAGAGGTGAGTATAGAGAAAGGGAA,0.781,0.589,0.209,0.313,0.482,0.942,1,0.958,0.813,0.82,-0.16,0.688,0.622,0.766,0.946,0.265,0.595,0.402,0.765,1.28
CCGAGTGGGTTATGGGGCATTCAGGCAACGGTGA,0.128,0.155,-0.051,0.764,-0.129,1.74,2.61,3.77,1.55,3.82,1.23,2.29,-0.951,-0.669,0.384,-0.309,0.21,0.0956,0.0265,0.461
ATCGAAGGGTCGAGGTGAGTATAGAGAAAGGGAA,1.41,1.24,0.0219,1.19,0.389,2.62,1.49,1.28,0.548,0.905,-0.0932,1.19,0.848,0.0579,1.27,1.26,0.308,1.74,1.01,2.51
